Potency and outcome data for one compound are collected here from PubChem BioAssay (NCATS).

Values joined by “and” are separate entries in the source; they are usually repeats but may differ in a detail not shown here. Equal entries are not always repeated. Inconclusive results are not listed. Active and inactive are the calls of the source. Unless noted, calls follow the shape of the dose curve; as a rule, active = well fitted curve in the direction sought with a large enough effect; inconclusive = small, poorly fitted or top-dose-only effect, or another doubt; inactive = no such curve, though single readings can be large; an effect the other way counts as inactive or inconclusive.

Assay [1] deals with Endonuclease 4 (Escherichia coli (strain K12)) (UniProt P0A6C1). Nature of the assay: Counterscreen for APE1 Inhibitors: qHTS Validation Assay for Inhibitors of Endonuclease IV (AID 1708). The essentials: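 Incision of a double-stranded 50 nM TAMRA/BHQ-2 abasic substrate was followed kinetically (525/598 nm, reads every 60 s) after 15 min enzyme–compound preincubation with 2 nM EndoIV in pH 7.5 Tris buffer with MgCl2, DTT and Tween-20; concentration-response format.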
On the technique in general: A counterscreen serves to expose hits that act by an unwanted route or on another target.

Assay [2] can be described thus: qHTS for differential inhibitors of proliferation of Plasmodium falciparum line 7G8 (AID 1815).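 Also: potency is read from the fitted curve at half-maximal effect; parasite growth measured after three days of incubation.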
Assay [3] can be described thus: qHTS for differential inhibitors of proliferation of Plasmodium falciparum line GB4 (AID 1816).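 Also: potency is read from the fitted curve at half-maximal effect; parasite growth measured after 72 h incubation.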 To be noted: Potency: Plasmodium falciparum GB4 proliferation inhibition. In general terms: In qHTS, concentration-response curves come from the screen itself.
Assay [4] is described as follows: qHTS for differential inhibitors of proliferation of Plasmodium falciparum line 3D7 (AID 1876). Also: potency is read from the fitted curve at half-maximal effect.
Assay [5] is described as follows: qHTS for differential inhibitors of proliferation of Plasmodium falciparum line D10 (AID 1877).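 Also: potency is read from the fitted curve at half-maximal effect; parasites grown with compound for 72 h before DNA staining.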
A short description of assay [6]: qHTS for differential inhibitors of proliferation of Plasmodium falciparum line Dd2 (AID 1882). Also: potency is read from the fitted curve at half-maximal effect; nearly all actives have a fitted effect of over 65% in size. To be noted: Potency: Plasmodium falciparum Dd2 proliferation inhibition. The essentials: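 SYBR Green DNA fluorescence (ex 485, em 535 nm) after overnight lysis quantifies parasite growth; compound exposure lasted 72 h at 37 C on infected red cells at 2.5% hematocrit, 0.3% parasitemia (final). Artemisinin 0.29 uM and vehicle wells define normalization.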

Assay [7] is described as follows: qHTS for differential inhibitors of proliferation of Plasmodium falciparum line W2 (AID 1883).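 Also: potency is read from the fitted curve at half-maximal effect; parasites grown with compound for 72 h before lysis and staining.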 To be noted: Potency: Plasmodium falciparum W2 proliferation inhibition.
For assay [8], the target named is ATP-dependent DNA helicase Q1 (Homo sapiens) (UniProt P46063). The experiment in a line: qHTS Validation Assay for Inhibitors of RecQ-Like Dna Helicase 1 (RECQ1) (AID 2353). The essentials:
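RECQ1T1 50 nM; forked duplex (20 bp + 30-nt ss tails) 200 nM, ATP 2 mM final; pH 8.0, 2 mM MgCl2, 2.5 ug/ml poly(dI-dC); 15 min compound preincubation; discontinuous kinetic read over 2 h at RT.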

A short description of assay [9]: Cytometric Cell-Based qHTS for Inhibitors of the mTORC1 Signaling Pathway in MEF (Tsc2-/-, p53-/-) Cells (AID 2660).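 Also: Tsc2 and p53 null MEFs carrying empty vector with compound for 24 h; percent of cells above a phospho-rpS6 to PI ratio cutoff in each well.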 The essentials:
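Cells are plated, treated with compound for 24 hrs at 37 degree Celsius, then fixed, blocked and immunostained for phospho-rpS6 Ser235/236. Propidium iodide counterstain follows. Per-well % positive cells is derived from the PI-normalized phospho-S6 signal.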

Assay [10] is described as follows: High Content Imaging Cell-Based qHTS for Inhibitors of the mTORC1 Signaling Pathway in MEF (Tsc2-/-, p53-/-) Cells (AID 2666).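 Also: percent of cells scored positive for phospho-rpS6 Ser235/236 immunostaining by imaging.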 To be noted: at 38.3 µM (top of the series). The essentials: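 Tsc2-/-, p53-/- MEFs (empty-vector stable) grown in DMEM + 10% FBS were exposed to compounds for 24 hrs at 37 degree Celsius, fixed, and stained with Alexa-488 anti-phospho-rpS6 Ser235/236 plus Hoechst. Imaging gave the percentage of positive cells per well.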

Assay [11] is described as follows: High Content Imaging Cell-Based qHTS for Inhibitors of the mTORC1 Signaling Pathway in MEF Cells (AID 2667).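 Also: Tsc2-/- p53-/- MEFs stably re-expressing wild-type Tsc2 exposed 24 h.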 In outline:
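Tsc2-/-, p53-/- MEFs stably re-expressing WT Tsc2, grown in DMEM + 10% FBS, were treated with compounds for 24 hrs at 37 degree Celsius, fixed, and stained with Alexa-488 phospho-rpS6 Ser235/236 antibody plus Hoechst; results given as % positive cells.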

Assay [12] is described as follows: Cytometry Cell-Based qHTS for Inhibitors of the mTORC1 Signaling Pathway in MEF cells (AID 2668).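 Also: Tsc2-/- p53-/- mouse embryonic fibroblasts stably re-expressing wild-type Tsc2; percent cells positive for phospho-rpS6 Ser235/236 relative to propidium iodide stain.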 In outline: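 Phospho-rpS6 (Ser235/236) immunofluorescence over PI signal, scored as % positive cells using thresholds from 7.5 nM rapamycin and DMSO wells, after 24 h compound exposure of WT-Tsc2-rescued Tsc2-/-, p53-/- MEFs. PI cell count recorded for viability.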

The nature of assay [13]: Validation screen for small molecules that induce DNA re-replication in MCF 10A normal breast cells (AID 463097). Also: potency is read from the fitted curve at half-maximal effect; nearly all actives have a fitted effect of over 60% in size. In outline: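 Read-out is Hoechst total nuclear intensity by fluorescence scanning imager, flagging increased high-DNA-content nuclei. Compounds were incubated with MCF 10A cells for 48 hr (37 C, 5% CO2) before 40 min staining.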
The target in assay [14] is Ubiquitin carboxyl-terminal hydrolase 2 (Homo sapiens) (UniProt O75604). Nature of the assay: qHTS Validation Assay for Inhibitors of Ubiquitin-specific Protease USP2a Using CHOP2 as the Reporter (AID 463106). In outline: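 Readout was coupled fluorescence (Ex 485/Em 531 nm), read 60 min after adding 25 nM final Ub-CHOP2 and 25 nM reporter substrate. Beforehand, 10 nM final USP2 core had 30 min at RT with compound in pH 8.0 buffer. Curves were fitted after normalization to NEM and flagged for artifacts using time-zero reads.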
Chain of Ubiquitin carboxyl-terminal hydrolase 2 (Homo sapiens) (O75604 whole entry, looked up): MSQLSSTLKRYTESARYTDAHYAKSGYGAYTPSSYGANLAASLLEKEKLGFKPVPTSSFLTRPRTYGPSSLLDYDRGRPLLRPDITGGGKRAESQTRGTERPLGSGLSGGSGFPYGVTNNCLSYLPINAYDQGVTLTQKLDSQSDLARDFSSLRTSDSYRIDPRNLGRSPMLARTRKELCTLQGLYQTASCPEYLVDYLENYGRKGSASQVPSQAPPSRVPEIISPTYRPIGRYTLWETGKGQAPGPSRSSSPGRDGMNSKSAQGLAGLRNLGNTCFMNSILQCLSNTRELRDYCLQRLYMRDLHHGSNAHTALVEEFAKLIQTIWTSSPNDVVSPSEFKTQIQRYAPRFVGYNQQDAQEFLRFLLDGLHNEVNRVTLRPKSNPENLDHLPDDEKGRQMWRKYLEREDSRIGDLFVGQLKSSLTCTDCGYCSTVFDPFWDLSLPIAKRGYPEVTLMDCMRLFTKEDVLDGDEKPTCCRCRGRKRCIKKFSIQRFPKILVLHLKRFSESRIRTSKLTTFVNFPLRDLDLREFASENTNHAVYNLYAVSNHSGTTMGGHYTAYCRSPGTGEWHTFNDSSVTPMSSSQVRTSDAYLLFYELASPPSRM

In assay [15] the target is DNA polymerase III PolC-type (Bacillus subtilis (strain 168)) (UniProt P13267). The experiment in a line: qHTS Validation Assay for the Inhibitors of DNA Replication in Gram-Positive Bacteria (AID 485295).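 Also: reconstituted holoenzyme with PolC plus beta clamp SSB and primase; PicoGreen fluorescence of double-stranded DNA made on primed circular M13 template.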 The essentials: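 Double-stranded DNA product detected by PicoGreen fluorescence after EDTA quench. Compound incubated with B. subtilis holoenzyme (PolC, beta subunit, SSB, primase) before substrate addition; primed replication of M13Gori with dNTPs and NTPs at room temperature; DMSO defines 0% inhibition.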
Chain of DNA polymerase III PolC-type (Bacillus subtilis (strain 168)) (P13267 whole entry, looked up): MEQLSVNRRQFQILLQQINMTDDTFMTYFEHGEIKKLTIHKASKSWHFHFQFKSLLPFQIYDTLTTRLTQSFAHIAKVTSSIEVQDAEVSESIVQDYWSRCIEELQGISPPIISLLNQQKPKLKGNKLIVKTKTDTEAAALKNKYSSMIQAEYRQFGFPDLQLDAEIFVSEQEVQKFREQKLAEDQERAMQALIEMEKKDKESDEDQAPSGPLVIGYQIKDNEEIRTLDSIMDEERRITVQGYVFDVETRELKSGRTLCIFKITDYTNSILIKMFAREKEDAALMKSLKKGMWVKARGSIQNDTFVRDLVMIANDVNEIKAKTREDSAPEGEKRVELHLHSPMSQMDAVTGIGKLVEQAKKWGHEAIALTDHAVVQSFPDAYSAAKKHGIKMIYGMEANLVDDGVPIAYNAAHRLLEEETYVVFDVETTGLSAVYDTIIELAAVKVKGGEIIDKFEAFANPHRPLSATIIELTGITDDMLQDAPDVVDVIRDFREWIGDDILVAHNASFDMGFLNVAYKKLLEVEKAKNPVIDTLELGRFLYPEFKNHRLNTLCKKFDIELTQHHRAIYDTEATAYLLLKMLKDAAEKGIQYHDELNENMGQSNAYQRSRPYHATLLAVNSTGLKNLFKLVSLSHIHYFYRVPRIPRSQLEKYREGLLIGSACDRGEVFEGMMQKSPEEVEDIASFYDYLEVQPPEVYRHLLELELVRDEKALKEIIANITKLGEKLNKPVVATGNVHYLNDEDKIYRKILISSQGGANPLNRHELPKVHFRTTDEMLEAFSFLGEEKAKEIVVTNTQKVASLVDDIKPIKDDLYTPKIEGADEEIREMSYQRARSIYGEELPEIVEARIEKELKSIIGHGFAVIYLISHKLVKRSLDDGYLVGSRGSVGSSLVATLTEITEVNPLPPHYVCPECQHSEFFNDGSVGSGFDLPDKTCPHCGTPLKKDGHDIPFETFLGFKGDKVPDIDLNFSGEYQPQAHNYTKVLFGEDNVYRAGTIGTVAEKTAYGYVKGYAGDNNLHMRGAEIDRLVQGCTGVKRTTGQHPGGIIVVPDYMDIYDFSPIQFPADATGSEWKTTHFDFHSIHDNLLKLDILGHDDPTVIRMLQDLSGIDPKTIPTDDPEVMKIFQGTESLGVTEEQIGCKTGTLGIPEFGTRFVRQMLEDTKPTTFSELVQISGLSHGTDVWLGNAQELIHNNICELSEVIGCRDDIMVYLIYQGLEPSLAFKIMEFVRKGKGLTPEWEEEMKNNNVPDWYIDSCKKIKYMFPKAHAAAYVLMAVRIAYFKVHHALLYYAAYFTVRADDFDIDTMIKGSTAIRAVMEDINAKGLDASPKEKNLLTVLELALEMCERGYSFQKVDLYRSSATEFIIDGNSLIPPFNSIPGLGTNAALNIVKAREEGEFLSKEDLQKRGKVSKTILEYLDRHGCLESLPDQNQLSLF

The target of assay [16] is Tumor susceptibility gene 101 protein (Homo sapiens) (UniProt Q99816). Nature of the assay: qHTS Validation Assay for Iinhibitors of HIV-1 Budding by Blocking the Interaction of PTAP/TSG101 (AID 485342; calls by dose curve). The essentials: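 Fluorescence polarization of 50 nM FITC-PTAP peptide bound to 10 uM Tsg101 binding domain was read after 20 min room-temperature incubation with compounds, in 10 mM HEPES pH 7.5, 0.15 M NaCl, 0.01% Tween 20.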
Chain of Tumor susceptibility gene 101 protein (Homo sapiens) (Q99816 whole entry, looked up, the tested form may be a part): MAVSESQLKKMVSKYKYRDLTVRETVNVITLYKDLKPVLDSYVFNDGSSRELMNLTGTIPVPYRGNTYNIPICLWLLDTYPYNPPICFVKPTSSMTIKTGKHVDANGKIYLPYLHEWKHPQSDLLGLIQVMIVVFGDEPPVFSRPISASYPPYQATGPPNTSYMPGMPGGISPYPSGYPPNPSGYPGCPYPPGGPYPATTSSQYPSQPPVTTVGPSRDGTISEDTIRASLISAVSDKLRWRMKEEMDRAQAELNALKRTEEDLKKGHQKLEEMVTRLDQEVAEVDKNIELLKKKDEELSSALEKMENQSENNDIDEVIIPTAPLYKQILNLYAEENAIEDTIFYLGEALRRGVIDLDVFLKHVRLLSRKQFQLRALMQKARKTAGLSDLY

Assay [17] concerns the target Beta-2 adrenergic receptor (Homo sapiens) (UniProt P07550). The experiment in a line: qHTS validation assay of beta-arrestin-biased ligands of beta2-adrenergic receptor (AID 485366). In outline:
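Compound series up to 46 microM applied to beta2-AR/beta-arrestin Tango cells, 18 hr, 37 degrees C, 5% CO2. Read-out: tTA-driven luciferase luminescence, converted to %Activity; concentration-response curves assigned curve classes.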

Assay [18] has as its target Thioredoxin reductase 1, cytoplasmic (Rattus norvegicus) (UniProt O89049). Nature of the assay: qHTS Assay for Inhibitors of Mammalian Selenoprotein Thioredoxin Reductase 1 (TrxR1) (AID 488773).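 Also: drop in NADPH fluorescence over an 8 min run after selenite addition; nearly all actives have a fitted effect of over 40% in size.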 To be noted: Potency: inhibition. In outline: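 Inhibition is scored from the loss of NADPH fluorescence between first and last reads of an 8-min kinetic run. Selenite (400 uM) was the substrate, added after 15 min compound preincubation at room temperature.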

The target of assay [19] is M-phase phosphoprotein 8 (Homo sapiens) (UniProt Q99549). The experiment in a line: qHTS Validation Assay for Inhibitors for MPP8 Chromodomain Interactions with Methylated Histone Tails (AID 488949). Also: potency is read from the fitted curve at half-maximal effect; nearly all actives have a fitted effect of over 55% in size. In outline: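 AlphaScreen proximity signal from streptavidin donor and Ni-chelate acceptor beads (10 ug/mL each) reported binding of MPP8 to trimethyl-K9 H3(1-18) peptide, both at 50 nM. The complex formed 30 min before a 30 min compound exposure at room temperature, in PBS pH 7.4.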
Chain of M-phase phosphoprotein 8 (Homo sapiens) (Q99549 whole entry, looked up): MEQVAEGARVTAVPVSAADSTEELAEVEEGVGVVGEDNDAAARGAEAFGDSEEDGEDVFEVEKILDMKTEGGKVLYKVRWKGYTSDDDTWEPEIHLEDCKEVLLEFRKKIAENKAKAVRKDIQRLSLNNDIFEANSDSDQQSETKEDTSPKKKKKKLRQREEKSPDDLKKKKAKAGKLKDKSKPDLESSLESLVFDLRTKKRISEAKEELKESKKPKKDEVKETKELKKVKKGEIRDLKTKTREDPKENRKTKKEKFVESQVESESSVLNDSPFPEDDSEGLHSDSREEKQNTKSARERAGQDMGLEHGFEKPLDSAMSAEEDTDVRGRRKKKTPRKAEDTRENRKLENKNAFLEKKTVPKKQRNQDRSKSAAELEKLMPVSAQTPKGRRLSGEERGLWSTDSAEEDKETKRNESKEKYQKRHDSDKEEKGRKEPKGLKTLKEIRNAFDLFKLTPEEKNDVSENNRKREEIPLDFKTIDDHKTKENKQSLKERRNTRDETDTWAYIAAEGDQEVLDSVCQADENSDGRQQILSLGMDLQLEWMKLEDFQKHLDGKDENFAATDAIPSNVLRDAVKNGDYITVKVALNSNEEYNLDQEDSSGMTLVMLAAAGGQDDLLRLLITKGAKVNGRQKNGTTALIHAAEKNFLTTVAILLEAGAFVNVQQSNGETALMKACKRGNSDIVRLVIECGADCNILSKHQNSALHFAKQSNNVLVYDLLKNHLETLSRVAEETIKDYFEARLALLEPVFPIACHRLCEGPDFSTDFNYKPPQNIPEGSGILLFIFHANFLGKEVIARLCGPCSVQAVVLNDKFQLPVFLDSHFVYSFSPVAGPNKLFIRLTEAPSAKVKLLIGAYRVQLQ

In assay [20] the target is Chromobox protein homolog 1 (Homo sapiens) (UniProt P83916). The experiment in a line: qHTS Validation Assay for Inhibitors of HP1-beta Chromodomain Interactions with Methylated Histone Tails (AID 488953). Also: potency is read from the fitted curve at half-maximal effect; nearly all actives have a fitted effect of over 50% in size. The essentials:
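AlphaScreen proximity signal from streptavidin donor and nickel chelate acceptor beads (final 10 ug/mL) after 30 min dark incubation. Compounds had 30 min at room temperature with preformed complex of 50 nM HP1-beta and 50 nM b-H3(1-18)K9me3 in PBS pH 7.4 with 0.01% Tween-20.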

In assay [21] the target is Thyrotropin receptor (Homo sapiens) (UniProt P16473). Nature of the assay: qHTS Assay for Antagonists of the Thyroid Stimulating Hormone Receptor (AID 488980). In outline:
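Inhibition of cAMP raised by EC80 TSH (4 nM final) was read by HTRF, with lysate cAMP competing against cAMP-d2 for cryptate antibody after 30 min at room temperature. The cells were transfected HEK293 held in phosphodiesterase inhibitor RO 20-1724 at 70 uM.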

Assay [22] concerns the target D(1A) dopamine receptor (Homo sapiens) (UniProt P21728). The experiment in a line: HTS Assay for Allosteric Agonists of the Human D1 Dopamine Receptor: Primary Screen for Agonists (AID 488981). The essentials:
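Calcium flux in an inducible, force-coupled HEK293 Trex D1 line (overnight at 30 C): agonist mode is the 180 s kinetic read after compound; potentiator mode is the following 180 s read after dopamine at EC20.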

Chain of D(1A) dopamine receptor (Homo sapiens) (P21728 whole entry, looked up): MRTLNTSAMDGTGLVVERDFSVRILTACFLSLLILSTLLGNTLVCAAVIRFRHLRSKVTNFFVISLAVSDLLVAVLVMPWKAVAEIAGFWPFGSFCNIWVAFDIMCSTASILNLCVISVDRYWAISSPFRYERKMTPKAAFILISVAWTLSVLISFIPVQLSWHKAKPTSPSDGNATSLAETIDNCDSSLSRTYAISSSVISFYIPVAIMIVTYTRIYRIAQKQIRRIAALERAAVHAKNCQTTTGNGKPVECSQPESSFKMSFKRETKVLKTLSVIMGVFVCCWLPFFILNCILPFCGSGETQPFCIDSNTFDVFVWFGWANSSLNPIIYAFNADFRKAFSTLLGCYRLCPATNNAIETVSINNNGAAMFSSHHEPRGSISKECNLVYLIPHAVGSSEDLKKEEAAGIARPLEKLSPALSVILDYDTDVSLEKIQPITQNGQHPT
Chain of Thyrotropin receptor (Homo sapiens) (P16473 whole entry, looked up): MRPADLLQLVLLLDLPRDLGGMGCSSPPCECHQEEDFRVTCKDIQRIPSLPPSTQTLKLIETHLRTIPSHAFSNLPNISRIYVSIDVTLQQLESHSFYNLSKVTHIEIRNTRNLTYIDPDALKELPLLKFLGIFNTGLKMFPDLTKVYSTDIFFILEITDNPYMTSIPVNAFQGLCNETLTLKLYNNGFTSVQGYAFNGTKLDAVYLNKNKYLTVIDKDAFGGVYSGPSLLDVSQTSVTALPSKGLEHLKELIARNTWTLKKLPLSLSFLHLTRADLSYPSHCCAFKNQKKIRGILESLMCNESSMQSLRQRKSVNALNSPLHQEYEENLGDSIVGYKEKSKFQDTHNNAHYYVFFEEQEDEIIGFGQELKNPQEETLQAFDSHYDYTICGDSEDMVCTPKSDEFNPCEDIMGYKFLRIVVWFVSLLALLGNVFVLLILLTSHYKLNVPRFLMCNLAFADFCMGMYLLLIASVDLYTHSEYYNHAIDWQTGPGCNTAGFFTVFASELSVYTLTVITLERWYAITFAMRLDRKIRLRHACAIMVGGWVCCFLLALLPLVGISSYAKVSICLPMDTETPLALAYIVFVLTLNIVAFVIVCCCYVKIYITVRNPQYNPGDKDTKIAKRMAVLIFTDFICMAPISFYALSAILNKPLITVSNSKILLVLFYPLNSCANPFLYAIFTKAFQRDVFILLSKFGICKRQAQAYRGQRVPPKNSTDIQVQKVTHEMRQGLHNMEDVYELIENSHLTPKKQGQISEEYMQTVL
Chain of Beta-2 adrenergic receptor (Homo sapiens) (P07550 whole entry, looked up): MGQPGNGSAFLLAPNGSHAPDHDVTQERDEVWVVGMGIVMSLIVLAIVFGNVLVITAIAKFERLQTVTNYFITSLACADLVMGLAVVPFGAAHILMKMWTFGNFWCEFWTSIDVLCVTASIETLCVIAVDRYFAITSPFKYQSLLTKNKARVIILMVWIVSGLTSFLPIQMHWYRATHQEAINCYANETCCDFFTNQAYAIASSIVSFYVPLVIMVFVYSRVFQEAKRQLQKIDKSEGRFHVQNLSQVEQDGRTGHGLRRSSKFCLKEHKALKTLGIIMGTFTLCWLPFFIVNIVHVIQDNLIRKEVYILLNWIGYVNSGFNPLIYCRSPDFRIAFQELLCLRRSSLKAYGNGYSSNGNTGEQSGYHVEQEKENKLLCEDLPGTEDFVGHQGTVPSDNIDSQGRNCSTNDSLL

As to `N#C/C(=C\c1ccc(O)c(O)c1)C(=O)Nc1ccccc1`, the Potency result in [1], in assay [8], in assay [11], in [12], in [14] and in [15] was “inactive” each time. Also, in assay [18], the Potency result was “inactive”. Further, the Potency was 8.91 µM (active) in assay [2]; 14.1 µM (active) in assay [3]; 12.6 µM (active) in [4]; 10 µM (active) in [5]; 12.6 µM (active) in [6]; 7.94 µM (active) in assay [7]. For the same compound, the Potency in assay [13] was 12.6 µM (active); in assay [19], 12.6 µM (active) and 10.6 µM (active); in assay [20], 12.6 µM (active). Besides, the compound was called inactive in [9], in [10], in assay [16], in assay [17], in assay [21] and in assay [22].
